Experiment [1] can be described thus: resazurin metabolic signal in HepG2 cells – cell-based, resazurin fluorescence, 24 h, PK04 Diversity Set, profiling panel (AID 1172). The note with it: HepG2 viability, higher = more signal. On the technique in general: Alamar Blue is a resazurin reagent that responds to reducing activity.
Experiment [2] is described as follows: budding yeast growth changes without added modifier – OD600, strain BY4716, 24 h, basal condition, primary screen (AID 1173). The following applies: S. cerevisiae BY4716 growth, OD600, 24 h; higher = more signal, called active from +8 up or from −8 down.
Experiment [3] can be described thus: viability profiling in MM1S myeloma cells – cell-based, resazurin fluorescence, basal, 24 h, PK04 Diversity Set, profiling panel (AID 1174).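 Further: MM1S multiple myeloma cell line.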 The note with it: higher = more signal, called active from +8 up or from −8 down.
Experiment [4] has as its target Dihydroorotate dehydrogenase (quinone), mitochondrial (Plasmodium falciparum (isolate 3D7)) (UniProt Q08210). As to the kind of experiment: inhibition of P. falciparum DHODH – biochemical, C-terminal His tag, absorbance 600 nm, primary screen (AID 1175).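 Further: recombinant parasite enzyme with a five histidine tag at its C terminus.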 The following applies: PfDHODH enzyme, DCIP absorbance 600 nm; higher = more signal, called active from +8 up or from −8 down.

A short description of experiment [5]: inhibition of PAO1 biofilm formation – strain PAO1, LB-PBS medium, absorbance 600 nm, primary screen (AID 1176). The following applies: P. aeruginosa PAO1 growth/biofilm, A600, 12 h; higher = more signal.
Experiment [6] can be described thus: growth modulation of vineyard yeast isolate – strain RM11-1a, OD600, basal, 24 h, primary screen (AID 1177).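 Further: cultures grown under basal conditions with no added stressor.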 The note with it: S. cerevisiae RM11-1a growth, OD600, 24 h; higher = more signal, called active from +8 up or from −8 down.
The nature of experiment [7]: growth of efflux-deficient E. coli DRC39 – strain DRC39, OD650, 24 h, E. coli filamentation inducers, primary screen (AID 1178).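 Further: growth measured as culture turbidity by optical density at 650 nm.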 The note with it: E. coli DRC39 acrAB, higher = more signal, called active from +8 up or from −8 down.
Experiment [8] can be described thus: growth of efflux-deficient E. coli DRC39 – strain DRC39, OD650, 48 h, E. coli filamentation inducers, primary screen (AID 1179).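 Further: screen aims at cell division blockers that make cells filament.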 The following applies: E. coli DRC39 delta-acrAB growth, higher = more signal, called active from +8 up or from −8 down.
Experiment [9] in a line: viability profiling in RPMI8226 myeloma cells – cell-based, resazurin fluorescence, basal, 24 h, PK04 Diversity Set, profiling panel (AID 1180).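 Further: RPMI8826 multiple myeloma cell line at 5000 cells per well.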 The note with it: higher = more signal.
Experiment [10] concerns the target E3 ubiquitin-protein ligase XIAP (Homo sapiens) (UniProt P98170). As to the kind of experiment: small molecules binding XIAP protein – biophysical, small-molecule microarray, fluorescence 635 nm, primary screen (AID 1181).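 Further: score merges 667 nm emission and signal to noise over triplicate slides.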 The note with it: higher = more signal.
Experiment [11] deals with XIP peptide (Xip251-270) binding. As to the kind of experiment: XIP fragment 251-270 binding compounds – biochemical, small-molecule microarray, fluorescence 635/667 nm, 0.1 µg/mL protein, primary screen (AID 1182). The following applies: fluorescent protein binding, 635 nm, higher = more signal, called active from +8 up or from −8 down.
A further experiment concerns XIP peptide (Xip251-270). As to the kind of experiment: compounds binding XIP fragment 251-270 – biochemical, small-molecule microarray, fluorescence 635/667 nm, 0.5 µg/mL protein, primary screen (AID 1183). The note with it: fluorescence 635 nm, higher = more signal.
A short description of experiment [12]: blood-stage malaria parasite viability loss – strain 3D7, DAPI fluorescence, 100 nL, primary screen (AID 1184).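 Further: parasites grown inside human red blood cells in medium with human serum.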 The note with it: P. falciparum 3D7 growth, 3 d, higher = more signal.
Experiment [13] has as its target Homeobox protein Hox-A13 (Mus musculus) (UniProt Q62424). Nature of the experiment: disruptors of Hoxa13 oligonucleotide interaction – biochemical, fluorescence polarization, labeled oligonucleotide, primary screen (AID 1185). The following applies: Hoxa13:DNA binding, 15 min, higher = more signal, called active from +8 up or from −8 down.
Experiment [14] in a line: blockers of DNA damage checkpoint Chk1 activation – imaging, HeLa, hydroxyurea, phospho-Chk1 antibody, percent positive cells, primary screen (AID 1186). The following applies: hydroxyurea-induced phospho-Chk1 immunofluorescence imaging, higher = more signal.
The nature of experiment [15]: blockers of DNA damage checkpoint Chk1 activation – imaging, HeLa, hydroxyurea, phospho-Chk1 nuclear intensity, primary screen (AID 1187). The following applies: hydroxyurea-induced phospho-Chk1 immunofluorescence imaging, higher = more signal.

The structures appear in SMILES notation. The source made the active and inactive calls. Unless noted, how the calls were made is not given here.

Sequence of Homeobox protein Hox-A13 (Mus musculus) (Q62424 whole entry, looked up): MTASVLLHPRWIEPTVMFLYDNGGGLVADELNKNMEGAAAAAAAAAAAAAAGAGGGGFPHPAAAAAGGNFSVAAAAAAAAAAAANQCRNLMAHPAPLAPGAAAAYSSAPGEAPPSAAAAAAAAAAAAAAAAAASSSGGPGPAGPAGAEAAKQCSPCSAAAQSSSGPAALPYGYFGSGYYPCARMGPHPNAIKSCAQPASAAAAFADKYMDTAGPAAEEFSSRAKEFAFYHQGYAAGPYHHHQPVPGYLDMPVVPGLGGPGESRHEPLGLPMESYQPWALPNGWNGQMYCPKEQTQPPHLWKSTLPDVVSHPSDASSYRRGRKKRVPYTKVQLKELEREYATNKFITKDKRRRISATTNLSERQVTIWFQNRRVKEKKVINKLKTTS
Sequence of Dihydroorotate dehydrogenase (quinone), mitochondrial (Plasmodium falciparum (isolate 3D7)) (Q08210 whole entry, looked up): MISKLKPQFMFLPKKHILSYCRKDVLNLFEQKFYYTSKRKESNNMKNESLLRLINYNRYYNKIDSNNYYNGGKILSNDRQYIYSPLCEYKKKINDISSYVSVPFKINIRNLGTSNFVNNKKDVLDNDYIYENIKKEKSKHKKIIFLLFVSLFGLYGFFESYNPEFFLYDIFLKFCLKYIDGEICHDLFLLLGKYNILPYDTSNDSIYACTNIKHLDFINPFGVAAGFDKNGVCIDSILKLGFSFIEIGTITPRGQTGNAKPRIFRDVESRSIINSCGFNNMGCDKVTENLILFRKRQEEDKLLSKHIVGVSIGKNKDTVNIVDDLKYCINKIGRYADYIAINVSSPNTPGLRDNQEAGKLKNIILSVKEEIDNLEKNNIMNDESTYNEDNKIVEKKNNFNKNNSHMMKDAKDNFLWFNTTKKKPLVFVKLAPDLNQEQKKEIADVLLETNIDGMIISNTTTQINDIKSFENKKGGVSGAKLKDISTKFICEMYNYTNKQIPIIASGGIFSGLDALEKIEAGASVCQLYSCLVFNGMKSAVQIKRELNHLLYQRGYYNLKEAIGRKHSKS
Sequence of E3 ubiquitin-protein ligase XIAP (Homo sapiens) (P98170 whole entry, looked up, the tested form may be a part): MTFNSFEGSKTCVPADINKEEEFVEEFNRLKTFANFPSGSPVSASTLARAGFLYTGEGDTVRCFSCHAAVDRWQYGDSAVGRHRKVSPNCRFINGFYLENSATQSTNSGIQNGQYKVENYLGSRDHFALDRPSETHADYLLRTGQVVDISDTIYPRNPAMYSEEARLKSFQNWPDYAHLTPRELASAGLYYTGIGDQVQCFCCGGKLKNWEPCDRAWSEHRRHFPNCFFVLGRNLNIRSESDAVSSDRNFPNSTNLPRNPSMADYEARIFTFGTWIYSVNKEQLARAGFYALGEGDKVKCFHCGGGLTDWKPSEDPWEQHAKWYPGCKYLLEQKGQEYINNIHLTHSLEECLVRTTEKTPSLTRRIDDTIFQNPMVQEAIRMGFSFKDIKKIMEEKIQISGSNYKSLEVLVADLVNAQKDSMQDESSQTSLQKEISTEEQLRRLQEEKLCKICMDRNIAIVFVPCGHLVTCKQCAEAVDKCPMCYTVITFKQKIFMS

As to `CC[C@@H]1C=C(C(=O)O)[C@H](c2ccc(C)cc2)N1S(=O)(=O)c1ccc(C)cc1`, the z-score is 0.675 in [1]; 0.174 (inactive) in experiment [2]; 0.0178 (inactive) in experiment [3]; -0.433 (inactive) in experiment [5]; -0.66 (inactive) in experiment [6]; -0.303 (inactive) in experiment [7]. The z-score is 0.637 (inactive) in experiment [8]; -0.0794 in experiment [9]; 1.14 in experiment [12]; -1.69 (inactive) in [13]; 0.723 (inactive) in experiment [14]; 0.909 (inactive) in experiment [15]. For the same compound, the composite z-score is -1.85 (inactive) in experiment [4], 0.0701 in [10], -0.143 (inactive) in experiment [11] and 0.468 with XIP peptide (Xip251-270).
In the case of `C=CCNC(=O)[C@H]1[C@@H]2C(=O)O[C@@H](c3ccccc3)[C@@H](c3ccccc3)N2[C@@H](c2ccc(OCCO)cc2)[C@]12C(=O)Nc1ccc(C#CCC(C(=O)OC)C(=O)OC)cc12`, the z-score in experiment [1] was 0.47; in experiment [2], 1.62 (inactive); in experiment [3], -0.447 (inactive); in [5], 2.63 (inactive); in experiment [6], 2.22 (inactive); in experiment [7] it was 0.634 (inactive). Moreover, the z-score in [8] is -0.115 (inactive); in [9], -2.64; in [12], -2.03; in experiment [13] it was -2.29 (inactive); in [14], 0.239 (inactive); in experiment [15], 0.514 (inactive). The composite z-score in [4] is 0.26 (inactive); in [10] it was 0.0975; in experiment [11], 1.06 (inactive); in the experiment with XIP peptide (Xip251-270), 0.635.
`C=CC[C@]1(C(N)=O)COC(c2ccc(OCCCO)cc2)=N1`: the z-score in [1] is 1.4; in [2], 0.412 (inactive); in experiment [3] it was -0.801 (inactive); in [5], -0.814 (inactive); in experiment [6] it was 0.75 (inactive); in experiment [7] it was 1.12 (inactive). The z-score in experiment [8] is 1.83 (inactive); in experiment [9] it was 0.679; in experiment [12], 0.668; in experiment [13], -0.063 (inactive); in experiment [14], -0.551 (inactive); in [15], -0.351 (inactive). Moreover, the composite z-score in experiment [4] is 0.94 (inactive); in [10], -0.095; in experiment [11], -0.539 (inactive); in the experiment with XIP peptide (Xip251-270), -0.0487.
Regarding `COC(=O)[C@]1(CCC(=O)OC(C)(C)C)N=C(c2ccc(OCCCO)cc2)O[C@@H]1c1ccccc1`, the z-score in [1] was -0.134; in experiment [2] it was -0.761 (inactive); in experiment [3], -0.671 (inactive); in experiment [5] it was 0.438 (inactive); in experiment [6], 0.504 (inactive); in experiment [7], 3.37 (inactive). Moreover, the z-score was 0.648 (inactive) in [8]; -1.47 in [9]; -2.31 in [12]; -4.4 (inactive) in experiment [13]; -0.621 (inactive) in experiment [14]; -0.545 (inactive) in experiment [15]. The composite z-score in experiment [4] is -0.134 (inactive); in experiment [10], 0.153; in [11], 1.87 (inactive); in the experiment on XIP peptide (Xip251-270) it was 0.761.
For the compound `COc1ccc(CCNC(=O)[C@@]2(c3ccc([N+](=O)[O-])cc3)CC(=O)N(CC34CC5CC(CC(C5)C3)C4)[C@@H]2c2ccc(CO)cc2I)cc1`, the z-score in experiment [1] is -1.49; in experiment [2] it was 0.0097 (inactive); in [3], -1.81 (inactive); in experiment [5], 1.8 (inactive); in experiment [6], 0.437 (inactive); in experiment [7], 0.0777 (inactive). The z-score in experiment [8] was 0.223 (inactive); in experiment [9] it was -1.79; in experiment [12], -1.46; in [13], -0.814 (inactive); in experiment [14], -0.155 (inactive); in experiment [15], 0.022 (inactive). In addition, the composite z-score in experiment [4] is 0.387 (inactive); in [10], -0.195; in experiment [11], 0.417 (inactive); with XIP peptide (Xip251-270), 0.723.
For `O=C1NC(=O)C2C1C=CC(C(O)c1ccc(I)cc1)N2Nc1ccccn1` (centres undefined), the z-score in [1] was -1.45; in experiment [2] it was -0.27 (inactive); in experiment [3], -0.766 (inactive); in experiment [5], 1.48 (inactive); in experiment [6], 0.275 (inactive); in experiment [7], -0.062 (inactive). For the same compound, the z-score in experiment [8] is -0.495 (inactive); in [9], -1.01; in experiment [12] it was 1.04; in experiment [13], -1.85 (inactive); in experiment [14], 0.955 (inactive); in experiment [15] it was 0.534 (inactive). Moreover, the composite z-score in [4] is 0.309 (inactive); in experiment [10], 0.189; in [11] it was 0.932 (inactive); in the experiment with XIP peptide (Xip251-270), 0.457.
For `COc1cc2c(cc1O)C=[N+](Cc1cc3c(cc1Br)OCO3)CC2`, the z-score in experiment [1] was -0.532; in experiment [2], 0.384 (inactive); in experiment [3] it was -1.29 (inactive); in [5], 0.0898 (inactive); in experiment [6], 0.593 (inactive); in experiment [7], -0.31 (inactive). The z-score in experiment [8] is -0.3 (inactive); in experiment [9], -0.566; in experiment [12], -1.88; in experiment [13], -3.19 (inactive); in experiment [14] it was -0.126 (inactive); in experiment [15], -0.203 (inactive). For the same compound, the composite z-score in experiment [4] was 0.707 (inactive); in experiment [10], -0.252; in experiment [11], -0.105 (inactive); with XIP peptide (Xip251-270), 1.1.
Turning to `COCCOC(=O)N1C(=O)[C@@]2(c3cc(C#CCCO)ccc31)[C@H](c1ccc(O)cc1)N1[C@H](c3ccccc3)[C@H](c3ccccc3)OC(=O)[C@H]1[C@@H]2C(=O)N1CCN(c2ncccn2)CC1`, the z-score in experiment [1] was 1.36; in experiment [2] it was 0.467 (inactive); in experiment [3], -0.0402 (inactive); in [5], 0.541 (inactive); in [6], 0.035 (inactive); in [7], -0.235 (inactive). Besides, the z-score was -0.62 (inactive) in [8]; 0.783 in experiment [9]; -1.13 in experiment [12]; -2.37 (inactive) in experiment [13]; -0.264 (inactive) in experiment [14]; -0.0303 (inactive) in [15]. The composite z-score in experiment [4] is -0.235 (inactive); in experiment [10] it was 0.17; in experiment [11], 0.729 (inactive); in the experiment with XIP peptide (Xip251-270) it was 0.831.
Regarding `C#CCNCc1ccccc1`, the z-score is -0.0158 in experiment [1]; -1.11 (inactive) in [2]; 0.642 (inactive) in experiment [3]; -0.677 (inactive) in [5]; -0.389 (inactive) in [6]; -0.758 (inactive) in experiment [7]. Besides, the z-score in [8] was -0.624 (inactive); in [9] it was 0.353; in experiment [12] it was -0.158; in [13], -0.0595 (inactive); in [14], 0.213 (inactive); in experiment [15], -0.392 (inactive). The composite z-score was -0.631 (inactive) in experiment [4], -0.0848 in [10], -0.609 (inactive) in [11] and 0.118 in the experiment on XIP peptide (Xip251-270).

Source of the values: PubChem BioAssay.
